For 39 compounds, outcome results are on record in PubChem BioAssay AID720697 (Broad Institute, 2013).

SMILES strings stand for the structures. Potency and affinity values are given separately. Records with an inconclusive call do not appear. A call without a number means that no potency is given here. Active and inactive are the calls of the source.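 The calls were made as follows: active = signal loss with fitted half-maximal concentration at or below twice the top valid tested dose in every test run; inconclusive = runs disagree, flat 30 to 70% signal loss, or poor fit; inactive = all runs flat, opposite direction, or potency beyond limit.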

This test in a line: HEK293T cytotoxicity, dose response, cytotoxicity control for miR-122 modulator project, cell-based, inhibitor set, cherry-pick, set 2 (AID 720697). The settings on record: HEK293T viability, CellTiter-Glo luminescence, 48 h; series mostly up to 26 µM.
Turning to `COC(=O)C[C@H]1CC[C@H]2[C@H](COc3ccc(NS(=O)(=O)c4ccc(F)cc4)cc3C(=O)N2C)O1`, the compound was classed as inactive.
The result for `O=C(NCC(c1cccnc1)N1CCOCC1)NC1CCCCC1` (centres undefined) reads “inactive”; that for `CO[C@@H]1CN(C)C(=O)c2ccc(NS(=O)(=O)c3cccc(F)c3)cc2OC[C@@H](C)NC[C@H]1C`, “inactive”.
`N=c1n(CC(=O)c2ccc(Br)s2)c2ccccc2n1Cc1ccccc1`: the call was inactive.
To `COc1ccc(S(=O)(=O)Nc2cccc3c2O[C@H](CN(C)CC2CCCCC2)[C@@H](C)CN([C@H](C)CO)C3=O)cc1` belongs “inactive”; to `CCCNC(=O)C[C@H]1CC[C@@H]2[C@H](COc3ccc(NS(=O)(=O)c4ccccc4C)cc3C(=O)N2C)O1`, “inactive”; to `CCC(=O)N(C)C[C@@H]1[C@H](c2ccc(-c3ccccc3F)cc2)[C@H](CO)N1C(C)=O`, “inactive”.
The result for `O=C(CC(F)(F)F)N1C[C@H]2[C@@H](c3ccccc31)[C@H](CO)N2C(=O)Cc1cccnc1` reads “inactive”; that for `COc1ccc(S(=O)(=O)Nc2ccc3c(c2)CC(=O)N([C@@H](C)CO)C[C@@H](C)[C@H](CN(C)Cc2ccc(C(F)(F)F)cc2)O3)cc1`, “inactive”; that for `COc1cc(N)c(Cl)cc1NC(=O)c1ccccc1`, “inactive”.
On to `COc1cccc(CNC(=O)C[C@@H]2CC[C@H]3[C@H](COc4ccc(NC(C)=O)cc4C(=O)N3C)O2)c1`, for which the compound was classed as inactive.
The result for `C/C=C/c1ccc([C@@H]2[C@H](CO)N[C@H]2CN(CC(C)C)C(=O)c2ccccn2)cc1` reads “inactive”.
`COc1cc(NC(=O)c2c(F)c(F)c(F)c(F)c2F)c(OC)cc1Cl`: the result was inactive.
The result for `CCCNC(=O)C[C@@H]1CC[C@@H]2[C@H](COc3ccc(NC(=O)Nc4ccccc4F)cc3C(=O)N2C)O1` reads “inactive”; that for `CCC(=O)N1[C@@H](CO)[C@@H](c2ccccc2)[C@@H]1CN(C(C)C)S(C)(=O)=O`, “inactive”.
Turning to `CN1C(=O)c2cc(NC(=O)c3ccc(C(F)(F)F)cc3)ccc2OC[C@H]2O[C@H](CC(=O)NCc3ccc4c(c3)OCO4)CC[C@@H]21`, the result was inactive.
To `COc1ccc(CCNC(=O)c2c(C)cc(=O)oc2C)cc1OC` belongs “inactive”; to `CC(C)C(=O)Nc1ccc2c(c1)C(=O)N(C)[C@@H]1CC[C@@H](CC(=O)NCC3CC3)O[C@H]1CO2`, “inactive”.
Take `COC(=O)C[C@@H]1CC[C@@H]2[C@@H](COc3ccc(NS(=O)(=O)c4ccccc4F)cc3C(=O)N2C)O1`: the compound was classed as inactive.
The result for `COc1ccc(N2CCN(C(=O)CSc3nnc(CNc4ccccc4)o3)CC2)cc1` reads “inactive”; that for `CN1C(=O)c2cc(NC(=O)c3ccc4c(c3)OCO4)ccc2OC[C@H]2O[C@@H](CC(=O)O)CC[C@@H]21`, “inactive”.
In the case of `C[C@@H]1CN([C@@H](C)CO)S(=O)(=O)c2ccc(C3=CCCC3)cc2O[C@@H]1CN(C)C(=O)c1ccc(F)cc1`, the outcome was inactive.
To `O=C(Nc1ccc(Cl)cc1)N1C[C@H]2[C@@H](c3ccccc31)[C@H](CO)N2CC1CCCCC1` belongs “inactive”; to `C[C@@H]1CN([C@@H](C)CO)C(=O)c2cccc(NC(=O)Nc3ccc4c(c3)OCO4)c2O[C@@H]1CN(C)Cc1ccc(Oc2ccccc2)cc1`, “inactive”.
To `CN1CCN(C(=O)C[C@H]2CC[C@@H]3[C@H](COc4ccc(NC(=O)c5cccs5)cc4C(=O)N3C)O2)CC1` belongs “inactive”.
To `Cc1cc(C)cc(NC(=O)c2ccc(CSc3nnc(C)s3)cc2)c1` belongs “inactive”.
Turning to `COc1cccc(C(=O)Nc2ccc3c(c2)C(=O)N(C)[C@@H]2CC[C@@H](CC(=O)NCc4ccc(F)cc4)O[C@@H]2CO3)c1`, the result was inactive.
The result for `COC(=O)C[C@H]1CC[C@@H]2[C@@H](COc3ccc(NC(=O)c4cnccn4)cc3C(=O)N2C)O1` reads “inactive”; that for `O=C(Nc1ccccc1N1CCN(C(=O)c2ccc(Cl)cc2)CC1)c1cccnc1`, “inactive”.
To `COc1cccc(NC(=O)N2[C@H](CO)[C@@H](c3ccccc3)[C@H]2CNCC(C)C)c1` belongs “inactive”; to `CN(C[C@H]1[C@H](c2ccccc2)[C@@H](CO)N1CC1CC1)C(=O)c1cccc(F)c1`, “inactive”; to `CN(C)CCCNC(=O)C[C@@H]1CC[C@@H]2[C@@H](COc3ccc(NC(=O)NC4CCCC4)cc3C(=O)N2C)O1`, “inactive”.
To `CC(C)NC(=O)Nc1ccc2c(c1)C(=O)N(C)[C@H]1CC[C@H](CC(=O)NCC(F)(F)F)O[C@H]1CO2` belongs “inactive”; to `C[C@@H]1CN([C@@H](C)CO)S(=O)(=O)c2ccc(C#Cc3ccncc3)cc2O[C@@H]1CN(C)C(=O)C1CCOCC1`, “inactive”; to `CN1C(=O)c2cc(NS(=O)(=O)c3cccc(F)c3)ccc2OC[C@H]2O[C@@H](CC(=O)NCCN3CCCCC3)CC[C@H]21`, “inactive”.
On to `C[C@@H]1CN([C@@H](C)CO)S(=O)(=O)c2ccc(C#CC3(O)CCCC3)cc2O[C@@H]1CN(C)C(=O)c1cccnc1`, for which the result was inactive.
To `COc1cccc(C(=O)N2C[C@H]3[C@@H](c4ccccc42)[C@H](CO)N3C(C)=O)c1` belongs “inactive”; to `COc1cccc(S(=O)(=O)N(C)C[C@@H]2Oc3cc(C4=CCCC4)ccc3S(=O)(=O)N([C@H](C)CO)C[C@@H]2C)c1`, “inactive”.
The result for `O=C(NC[C@H]1[C@H](c2ccccc2)[C@H](CO)N1CC1CCCC1)c1ccncc1` reads “inactive”.
